Among the data in PubChem BioAssay (NCI) are growth values, retold here.

Holding throughout (test): NCI-60 one-dose screen, 48 h (100 = growth as untreated, 0 = no growth, -100 = all killed)
Conditions in all cases: 10 µM unless noted

Assay [1] relates to T-47D breast.
Assay [2] deals with BT-549 breast.
Assay [3] relates to MDA-MB-435 melanoma.
In assay [4] the test system is SW-620 colon.
For assay [5], the system named is MCF7 breast.
For assay [6], the system named is HCT-116 colon.
Assay [7] has as its system HCC-2998 colon.
For assay [8], the system named is KM12 colon.

The panel holds about 83,000 compounds, 20% with a hit somewhere; the sample as a whole holds those more often.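 In brief: 96-well plates, 48 h treatment, single concentration, percent growth endpoint.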 Unmarked numbers belong to inactive results. Activity calls are given as the source filed them. Rule for the calls: active = growth percent below 10; inactive = the rest.

Turning to `COc1ccc2c3ccnc(C(F)(F)F)c3n(CCCCN)c2c1`, the growth was 52.1% in assay [1]; 52.4% in assay [2]; 45.9% in assay [3]; 38.5% in assay [4]; 35.5% in assay [5]; 16.5% in assay [6]. For the same compound, the growth in assay [7] is 95.7%; in assay [8] it was 54.8%.

As to `CC1(C)NCCC[C@]2(C)[C@H]3C=CC4=C5C[C@](C)(CO)CC[C@]5(C)CC[C@@]4(C)[C@]3(C)CC[C@@H]12`, the growth in assay [1] is -63.9% [100 µM] (active); in assay [2] it was -87.9% [100 µM] (active); in assay [3], -95.6% [100 µM] (active); in assay [4], -80.7% [100 µM] (active); in assay [5], -70.7% [100 µM] (active); in assay [6], -77.4% [100 µM] (active). The growth is -78.8% [100 µM] (active) in assay [7] and -85.5% [100 µM] (active) in assay [8].

On to `CCc1ccc(NC(=O)N[C@@H](Cc2cc(F)cc(F)c2)C(=O)N[C@@H]2C(=O)N3C[C@H](O)C[C@H]3C(=O)N3CCOC[C@H]3C(=O)N[C@@H](C)C(=O)N3C[C@H](C)C[C@H]3C(=O)O[C@H]2C)cc1`, for which the growth in assay [1] was 18.2%; in assay [2], 11.3%; in assay [3] it was 21.5%; in assay [4], 48.5%; in assay [5] it was 24.1%; in assay [6], 13.7%. Moreover, the growth in assay [7] was 32.1%; in assay [8], 42.7%.

As for `O=[N+]([O-])c1cc([N+](=O)[O-])c(NN=C(c2ccc(O)cc2)c2ccc(O)cc2)cc1Cl`, the growth was -50.4% (active) in assay [1]; -11.6% (active) in assay [2]; -62.1% (active) in assay [3]; -75% (active) in assay [4]; -65.4% (active) in assay [5]; -91.1% (active) in assay [6]. The growth was -93.5% (active) in assay [7] and -77.7% (active) in assay [8].

With `O=C(COc1cccc(/C=C2\Oc3ccccc3C2=O)c1)c1ccc([N+](=O)[O-])cc1`, the growth is 51.6% in assay [1]; 110% in assay [2]; 116% in assay [3]; 113% in assay [4]; 50.7% in assay [5]; 92.2% in assay [6]. Further, the results for the growth in assay [7] and in assay [8] were 96.8% and 110%, respectively.

On to `CCCC[C@@H](C=O)NC(=O)[C@H](CC(C)C)NC(=O)[C@H](CC(C)C)NC(=O)OCc1ccccc1`, for which the growth in assay [1] is -42.7% (active); in assay [2], -70.3% (active); in assay [3], -4.11% (active); in assay [4] it was -34.6% (active); in assay [5] it was 0.513% (active); in assay [6] it was -58.5% (active). Moreover, the figures for the growth in assay [7] and in assay [8] were -74.1% (active) and -51.4% (active), respectively.

As for `CCOC(=O)c1sc2nc(-c3cc(OC)c(OC)c(OC)c3)nc(N3CCOCC3)c2c1C`, the growth in assay [1] was -6.97% (active); in assay [2], 41.2%; in assay [3], 35.7%; in assay [4] it was 36.4%; in assay [5] it was 27.1%; in assay [6], 25.6%. Moreover, the values for the growth in assay [7] and in assay [8] were 51.5% and 31.4%, respectively.

Take `C#C[C@]1(O)CC[C@H]2[C@@H]3CC=C4c5nc(Nc6ccccn6)sc5CC[C@]4(C)[C@H]3CC[C@@]21C`: the growth in assay [1] is 10.1%; in assay [2] it was -27.6% (active); in assay [3], -32% (active); in assay [4], -24.9% (active); in assay [5], 7.94% (active); in assay [6] it was 4.49% (active). Moreover, the growth was 34.5% in assay [7] and -32.3% (active) in assay [8].

In the case of `C=C(C)[C@@H]1CC[C@]2(C(N)=O)CC[C@]3(C)[C@H](CC[C@@H]4[C@@]5(C)CC[C@H](O)C(C)(C)[C@@H]5CC[C@]43C)[C@@H]12`, the growth in assay [1] is -24.8% [100 µM] (active); in assay [2], -21.6% [100 µM] (active); in assay [3] it was -4.44% [100 µM] (active); in assay [4], -4.49% [100 µM] (active); in assay [5] it was -12.5% [100 µM] (active); in assay [6] it was -24.8% [100 µM] (active). Further, the values for the growth in assay [7] and in assay [8] were -39% [100 µM] (active) and -63.5% [100 µM] (active), respectively.

For `CCOC(=O)c1cc(C#N)n2ncc3ccccc3c12`, the growth in assay [1] was 92.2%; in assay [2], 91.5%; in assay [3] it was 103%; in assay [4] it was 98%; in assay [5], 87.2%; in assay [6] it was 90.8%. The growth in assay [7] was 104%; in assay [8] it was 102%.

Turning to `Cc1cnc(N)nc1OCCNC(=O)c1cccc(-c2ccc(S(=O)(=O)Nc3ccc4c(c3)N(C(=O)C3CC3)CCC4)cc2)c1`, the growth was 36.9% in assay [1]; 66.2% in assay [2]; 78.8% in assay [3]; 99.1% in assay [4]; 77.2% in assay [5]; 76.3% in assay [6]. In addition, the growth in assay [7] was 77.4%; in assay [8] it was 75.2%.

As for `NC(=O)c1cccc(-c2ccc(S(=O)(=O)Nc3ccc4c(c3)N(C(=O)C3CC3)CCC4)cc2)c1`, the growth is 26.1% in assay [1]; 96.7% in assay [2]; 1.89% (active) in assay [3]; 32.3% in assay [4]; 22.9% in assay [5]; 98.2% in assay [6]. Besides, the growth is 64.5% in assay [7] and 18.9% in assay [8].

`COc1ccc(-c2cc(-c3ccc(Cl)cc3)nc(NCCCCNc3ccnc4cc(Cl)ccc34)n2)cc1`: the growth is 78.1% in assay [1]; 85.5% in assay [2]; 93.8% in assay [3]; -61.8% (active) in assay [4]; -69.3% (active) in assay [5]; 23.4% in assay [6]. Also, the growth in assay [7] was 26.1%; in assay [8], 76.2%.

Turning to `CC(C)c1ccc(/C=N/N=C(N)N)cc1`, the growth is 91% in assay [1]; 86.3% in assay [2]; -28.7% (active) in assay [3]; 36.2% in assay [4]; 8.1% (active) in assay [5]; 84.3% in assay [6]. In addition, the growth in assay [7] was 50.9%; in assay [8], 27.7%.

With `C[C@H]1[C@H](C)CC[C@]2(C(=O)N3CCN(C)CC3)CC[C@]3(C)C(=CC[C@@H]4[C@@]5(C)C/C(=C/c6ccco6)C(=O)C(C)(C)[C@@H]5CC[C@]43C)[C@H]12`, the growth in assay [1] is 20.3% [100 µM]; in assay [2] it was 50.8% [100 µM]; in assay [3] it was 42.6% [100 µM]; in assay [4], 39.9% [100 µM]; in assay [5], 23.9% [100 µM]; in assay [6] it was 19% [100 µM]. Besides, the growth is 38.2% [100 µM] in assay [7] and 35.7% [100 µM] in assay [8].
